# Experimental data taken from publication PMC7862700, “An all-to-all approach to the identification of sequence-specific readers for epigenetic DNA modifications on cytosine”.
# Legend:
# Assay in all cases: DAPPL (digital affinity profiling via proximity ligation, sequencing); 10 mM Tris-HCl pH 7.5, 50 mM NaCl, 1 mM DTT, 4% glycerol, room temperature, 30 min; GST-TFs on glutathione beads, 16-mer random dsDNA library, 0.1% formaldehyde crosslink after washing; high values mean tight binding
# FEV = biological target: T1, FEV (Homo sapiens, UniProt Q99581 1-238); details: protein: recombinant; tags: N-terminal GST; dsDNA, one strand shown
# T1 sequence: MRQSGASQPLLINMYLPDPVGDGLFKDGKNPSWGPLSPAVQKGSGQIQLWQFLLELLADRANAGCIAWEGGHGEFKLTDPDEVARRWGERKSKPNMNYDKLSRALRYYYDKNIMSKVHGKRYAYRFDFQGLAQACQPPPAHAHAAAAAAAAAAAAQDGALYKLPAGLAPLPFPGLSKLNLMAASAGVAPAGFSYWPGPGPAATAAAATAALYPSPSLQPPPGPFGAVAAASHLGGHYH
# How it was run: (§1)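 The binding signal reported is, for every hexamer, its read frequency for a factor over its read frequency for the tag-only sample. Reads came from pools of yeast-expressed, GST-fused human transcription factors on glutathione beads, barcoded with DNA and mixed with that sample, which were incubated with 200 nmole of a random double-stranded 16-mer DNA library in Tris/NaCl/DTT/glycerol buffer at room temperature for 30 min. After washing, the pools were crosslinked with 0.1% formaldehyde, proximity-ligated with BsaI/T4 ligase for 1 h at 37 °C, PCR-amplified and sequenced on an Illumina NextSeq500.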
# ETV5 = ETV5 (Homo sapiens, UniProt P41161 1-510); details: protein: recombinant; tags: N-terminal GST; dsDNA, one strand shown
# Chain of ETV5 (P41161 whole entry): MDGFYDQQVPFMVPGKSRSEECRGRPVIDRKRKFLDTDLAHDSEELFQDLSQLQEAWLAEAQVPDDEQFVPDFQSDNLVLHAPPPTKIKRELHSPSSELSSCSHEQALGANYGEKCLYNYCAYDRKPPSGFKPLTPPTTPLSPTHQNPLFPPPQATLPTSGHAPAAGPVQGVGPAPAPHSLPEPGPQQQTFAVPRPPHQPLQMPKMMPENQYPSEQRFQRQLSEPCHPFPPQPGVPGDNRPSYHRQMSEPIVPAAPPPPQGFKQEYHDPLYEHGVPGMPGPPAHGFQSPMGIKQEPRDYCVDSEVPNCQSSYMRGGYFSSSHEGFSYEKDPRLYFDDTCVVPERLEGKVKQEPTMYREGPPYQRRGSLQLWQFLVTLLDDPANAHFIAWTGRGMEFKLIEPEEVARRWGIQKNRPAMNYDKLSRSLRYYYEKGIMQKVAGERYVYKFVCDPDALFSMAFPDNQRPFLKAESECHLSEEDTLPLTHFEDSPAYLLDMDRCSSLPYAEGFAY
# How it was run: as §1
# HSF1 = HSF1 (Homo sapiens, UniProt Q00613 1-529); details: protein: recombinant; tags: N-terminal GST; chain copies: 3; dsDNA, one strand shown
# Chain of HSF1 (Q00613 whole entry): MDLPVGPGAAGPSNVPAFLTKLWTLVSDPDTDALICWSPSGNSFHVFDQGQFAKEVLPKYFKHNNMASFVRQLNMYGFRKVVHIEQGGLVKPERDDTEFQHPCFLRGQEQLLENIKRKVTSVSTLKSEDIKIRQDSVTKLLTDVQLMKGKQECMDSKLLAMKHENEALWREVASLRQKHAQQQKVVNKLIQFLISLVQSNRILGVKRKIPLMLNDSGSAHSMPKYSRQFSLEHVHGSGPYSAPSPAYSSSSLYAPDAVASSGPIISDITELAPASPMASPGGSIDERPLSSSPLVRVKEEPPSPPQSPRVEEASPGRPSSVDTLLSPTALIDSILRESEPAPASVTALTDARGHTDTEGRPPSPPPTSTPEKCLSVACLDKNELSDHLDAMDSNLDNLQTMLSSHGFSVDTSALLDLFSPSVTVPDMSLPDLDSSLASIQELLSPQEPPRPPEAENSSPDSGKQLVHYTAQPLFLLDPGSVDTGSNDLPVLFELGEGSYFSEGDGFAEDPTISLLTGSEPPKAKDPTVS
# How it was run: as §1
# SPIC = biological target: T2, SPIC (Homo sapiens, UniProt Q8N5J4 1-248); details: protein: recombinant; tags: N-terminal GST; dsDNA, one strand shown
# T2 sequence: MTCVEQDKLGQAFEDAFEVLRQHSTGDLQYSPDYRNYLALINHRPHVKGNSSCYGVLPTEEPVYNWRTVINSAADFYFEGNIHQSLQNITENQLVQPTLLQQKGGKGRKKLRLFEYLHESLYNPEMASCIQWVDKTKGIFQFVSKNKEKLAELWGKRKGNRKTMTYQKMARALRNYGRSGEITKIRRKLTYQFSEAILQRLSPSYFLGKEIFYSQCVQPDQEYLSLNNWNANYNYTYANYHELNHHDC
# How it was run: as §1
# ELF4 = ELF4 (Homo sapiens, UniProt Q99607 1-663); details: protein: recombinant; tags: N-terminal GST; dsDNA, one strand shown
# Chain of ELF4 (Q99607 whole entry): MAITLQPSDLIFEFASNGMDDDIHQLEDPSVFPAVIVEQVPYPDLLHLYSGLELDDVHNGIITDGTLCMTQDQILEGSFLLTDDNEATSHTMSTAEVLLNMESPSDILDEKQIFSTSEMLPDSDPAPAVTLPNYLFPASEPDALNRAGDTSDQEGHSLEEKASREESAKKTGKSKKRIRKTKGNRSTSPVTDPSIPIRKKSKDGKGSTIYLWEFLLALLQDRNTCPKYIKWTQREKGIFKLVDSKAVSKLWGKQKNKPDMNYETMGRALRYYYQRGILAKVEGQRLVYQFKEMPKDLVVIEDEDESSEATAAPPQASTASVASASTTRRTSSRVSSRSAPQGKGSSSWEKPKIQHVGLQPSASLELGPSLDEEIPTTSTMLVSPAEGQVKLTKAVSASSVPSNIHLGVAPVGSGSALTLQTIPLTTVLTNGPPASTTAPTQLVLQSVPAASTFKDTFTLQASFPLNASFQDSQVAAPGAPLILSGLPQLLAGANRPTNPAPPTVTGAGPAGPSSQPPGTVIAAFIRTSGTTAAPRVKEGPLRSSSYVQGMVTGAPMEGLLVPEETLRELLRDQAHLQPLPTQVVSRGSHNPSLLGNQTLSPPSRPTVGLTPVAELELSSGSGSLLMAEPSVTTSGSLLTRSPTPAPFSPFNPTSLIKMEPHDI
# How it was run: as §1
# ELK4 = biological target: T3, ELK4 (Homo sapiens, UniProt P28324-2 1-405); details: protein: recombinant; tags: N-terminal GST; dsDNA, one strand shown
# T3 sequence: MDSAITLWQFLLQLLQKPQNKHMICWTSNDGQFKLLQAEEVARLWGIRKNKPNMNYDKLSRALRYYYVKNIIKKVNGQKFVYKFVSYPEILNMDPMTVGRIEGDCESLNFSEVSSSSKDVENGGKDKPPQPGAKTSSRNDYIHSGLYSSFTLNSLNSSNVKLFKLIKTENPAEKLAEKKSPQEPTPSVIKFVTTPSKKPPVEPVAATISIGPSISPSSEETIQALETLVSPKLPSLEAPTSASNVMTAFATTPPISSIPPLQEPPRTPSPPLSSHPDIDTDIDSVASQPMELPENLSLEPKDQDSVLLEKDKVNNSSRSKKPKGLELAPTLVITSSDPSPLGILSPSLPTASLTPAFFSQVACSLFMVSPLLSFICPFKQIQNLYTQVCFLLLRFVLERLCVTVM
# How it was run: as §1
# ETV2 = biological target: T4, ETV2 (Homo sapiens, UniProt O00321 1-342); details: protein: recombinant; tags: N-terminal GST; dsDNA, one strand shown
# T4 sequence: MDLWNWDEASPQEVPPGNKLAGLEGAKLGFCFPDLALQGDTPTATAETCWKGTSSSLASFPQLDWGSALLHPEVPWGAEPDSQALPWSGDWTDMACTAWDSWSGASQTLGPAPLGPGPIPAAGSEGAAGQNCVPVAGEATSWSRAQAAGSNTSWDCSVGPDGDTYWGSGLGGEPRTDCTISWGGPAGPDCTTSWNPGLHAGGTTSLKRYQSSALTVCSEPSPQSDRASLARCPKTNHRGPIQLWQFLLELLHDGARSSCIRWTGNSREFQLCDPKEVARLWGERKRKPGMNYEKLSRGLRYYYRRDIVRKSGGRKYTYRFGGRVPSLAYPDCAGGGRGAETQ
# How it was run: as §1
# ELF3 = biological target: T5, ELF3 (Homo sapiens, UniProt P78545 1-371); details: protein: recombinant; tags: N-terminal GST; dsDNA, one strand shown
# T5 sequence: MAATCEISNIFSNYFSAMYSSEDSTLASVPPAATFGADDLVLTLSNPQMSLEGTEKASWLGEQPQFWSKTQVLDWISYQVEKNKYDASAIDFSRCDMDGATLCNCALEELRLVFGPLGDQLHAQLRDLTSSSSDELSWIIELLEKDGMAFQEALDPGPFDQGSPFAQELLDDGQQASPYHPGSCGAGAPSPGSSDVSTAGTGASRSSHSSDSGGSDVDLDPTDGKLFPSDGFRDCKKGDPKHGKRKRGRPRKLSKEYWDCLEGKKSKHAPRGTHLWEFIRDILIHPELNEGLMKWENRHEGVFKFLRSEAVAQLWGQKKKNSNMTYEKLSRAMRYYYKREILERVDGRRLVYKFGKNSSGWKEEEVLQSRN
# How it was run: as §1
# CRX = CRX (Homo sapiens, UniProt O43186 1-299); details: protein: recombinant; tags: N-terminal GST; dsDNA, one strand shown
# Chain of CRX (O43186 whole entry): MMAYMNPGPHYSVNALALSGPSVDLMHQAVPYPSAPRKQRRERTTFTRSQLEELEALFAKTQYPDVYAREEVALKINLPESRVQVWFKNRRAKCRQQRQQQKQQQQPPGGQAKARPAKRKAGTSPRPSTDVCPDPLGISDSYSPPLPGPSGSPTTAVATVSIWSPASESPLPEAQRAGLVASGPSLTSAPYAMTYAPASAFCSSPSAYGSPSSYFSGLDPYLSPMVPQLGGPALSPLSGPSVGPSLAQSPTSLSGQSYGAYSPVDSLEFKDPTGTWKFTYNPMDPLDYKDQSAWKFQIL
# How it was run: as §1
# ETV1 = ETV1 (Homo sapiens, UniProt P50549 1-477); details: protein: recombinant; tags: N-terminal GST; dsDNA, one strand shown
# Chain of ETV1 (P50549 whole entry): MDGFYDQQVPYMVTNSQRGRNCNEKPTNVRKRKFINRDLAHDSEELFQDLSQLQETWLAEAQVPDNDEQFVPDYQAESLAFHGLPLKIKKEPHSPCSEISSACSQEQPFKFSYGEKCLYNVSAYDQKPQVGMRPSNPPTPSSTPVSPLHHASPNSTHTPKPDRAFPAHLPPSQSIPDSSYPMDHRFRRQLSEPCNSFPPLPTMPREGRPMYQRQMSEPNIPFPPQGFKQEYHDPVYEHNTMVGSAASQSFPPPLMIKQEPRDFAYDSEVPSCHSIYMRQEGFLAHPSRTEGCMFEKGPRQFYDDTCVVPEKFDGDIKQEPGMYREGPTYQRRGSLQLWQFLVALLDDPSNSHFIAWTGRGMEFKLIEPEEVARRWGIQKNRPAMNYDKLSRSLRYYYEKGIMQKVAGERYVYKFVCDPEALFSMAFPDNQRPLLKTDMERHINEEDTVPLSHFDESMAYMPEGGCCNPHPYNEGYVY
# How it was run: as §1
# ERF = biological target: T6, ERF (Homo sapiens, UniProt P50548 1-548); details: protein: recombinant; tags: N-terminal GST; dsDNA, one strand shown
# T6 sequence: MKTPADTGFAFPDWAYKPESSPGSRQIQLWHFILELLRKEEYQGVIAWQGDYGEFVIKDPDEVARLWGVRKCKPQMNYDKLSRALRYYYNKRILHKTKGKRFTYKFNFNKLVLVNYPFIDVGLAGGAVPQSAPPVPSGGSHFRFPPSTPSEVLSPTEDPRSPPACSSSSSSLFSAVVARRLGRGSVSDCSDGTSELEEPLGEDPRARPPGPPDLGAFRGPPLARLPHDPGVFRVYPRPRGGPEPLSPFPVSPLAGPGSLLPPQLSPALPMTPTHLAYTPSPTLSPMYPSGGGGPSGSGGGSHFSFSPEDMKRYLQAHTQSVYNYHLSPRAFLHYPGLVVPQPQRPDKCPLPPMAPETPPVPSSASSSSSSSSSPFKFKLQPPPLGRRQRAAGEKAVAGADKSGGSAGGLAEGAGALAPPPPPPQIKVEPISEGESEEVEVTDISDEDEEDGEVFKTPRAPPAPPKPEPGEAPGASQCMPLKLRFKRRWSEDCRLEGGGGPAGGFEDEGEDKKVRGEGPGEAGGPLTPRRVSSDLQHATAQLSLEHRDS
# How it was run: as §1
# ETV3L = biological target: T7, ETV3L (Homo sapiens, UniProt Q6ZN32 1-361); details: protein: recombinant; tags: N-terminal GST; dsDNA, one strand shown
# T7 sequence: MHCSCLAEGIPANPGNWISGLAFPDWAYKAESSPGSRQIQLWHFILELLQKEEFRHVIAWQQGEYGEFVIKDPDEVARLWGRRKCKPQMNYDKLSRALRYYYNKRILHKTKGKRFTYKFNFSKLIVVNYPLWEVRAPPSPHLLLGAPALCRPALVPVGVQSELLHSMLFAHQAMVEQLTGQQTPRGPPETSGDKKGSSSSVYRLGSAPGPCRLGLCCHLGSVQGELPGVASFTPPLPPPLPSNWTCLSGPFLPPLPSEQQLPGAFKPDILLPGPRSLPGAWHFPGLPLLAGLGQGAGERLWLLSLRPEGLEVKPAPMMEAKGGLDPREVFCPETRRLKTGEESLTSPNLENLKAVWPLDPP
# How it was run: as §1
# ETS2 = biological target: T8, ETS2 (Homo sapiens, UniProt P15036 1-469); details: protein: recombinant; tags: N-terminal GST; dsDNA, one strand shown
# T8 sequence: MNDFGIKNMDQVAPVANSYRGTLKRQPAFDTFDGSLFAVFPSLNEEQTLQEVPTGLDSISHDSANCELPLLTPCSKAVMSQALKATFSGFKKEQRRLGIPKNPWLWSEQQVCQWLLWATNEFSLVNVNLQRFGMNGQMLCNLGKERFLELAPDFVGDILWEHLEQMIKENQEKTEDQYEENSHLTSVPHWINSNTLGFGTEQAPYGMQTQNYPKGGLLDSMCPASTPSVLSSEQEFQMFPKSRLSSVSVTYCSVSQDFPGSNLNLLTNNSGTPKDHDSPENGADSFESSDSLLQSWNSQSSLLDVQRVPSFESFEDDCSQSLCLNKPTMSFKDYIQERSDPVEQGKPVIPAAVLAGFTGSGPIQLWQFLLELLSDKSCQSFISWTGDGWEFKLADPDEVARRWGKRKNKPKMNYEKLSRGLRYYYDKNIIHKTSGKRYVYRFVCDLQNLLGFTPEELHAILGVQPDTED
# How it was run: as §1
# SPDEF = biological target: T9, SPDEF (Homo sapiens, UniProt O95238 1-335); details: protein: recombinant; tags: N-terminal GST; dsDNA, one strand shown
# T9 sequence: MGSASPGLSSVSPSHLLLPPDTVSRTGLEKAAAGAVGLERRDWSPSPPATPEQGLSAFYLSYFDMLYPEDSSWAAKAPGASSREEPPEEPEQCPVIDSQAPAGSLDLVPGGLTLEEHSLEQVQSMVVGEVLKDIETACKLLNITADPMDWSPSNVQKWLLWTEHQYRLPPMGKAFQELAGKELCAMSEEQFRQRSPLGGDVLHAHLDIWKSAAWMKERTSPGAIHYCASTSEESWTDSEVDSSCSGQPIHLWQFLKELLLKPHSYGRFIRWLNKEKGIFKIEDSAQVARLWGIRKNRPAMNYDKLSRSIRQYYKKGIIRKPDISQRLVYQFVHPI
# How it was run: as §1
# ETV7 = biological target: T10, ETV7 (Homo sapiens, UniProt Q9Y603 1-341); details: protein: recombinant; tags: N-terminal GST; dsDNA, one strand shown
# T10 sequence: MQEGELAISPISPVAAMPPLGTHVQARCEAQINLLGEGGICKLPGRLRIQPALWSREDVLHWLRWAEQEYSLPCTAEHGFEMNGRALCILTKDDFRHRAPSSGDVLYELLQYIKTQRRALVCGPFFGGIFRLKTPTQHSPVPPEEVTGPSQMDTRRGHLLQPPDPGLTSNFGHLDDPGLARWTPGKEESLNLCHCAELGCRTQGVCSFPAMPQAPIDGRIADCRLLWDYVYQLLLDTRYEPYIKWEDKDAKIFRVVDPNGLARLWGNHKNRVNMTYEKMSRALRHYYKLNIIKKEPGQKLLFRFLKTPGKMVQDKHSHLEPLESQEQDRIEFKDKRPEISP
# How it was run: as §1
# ELF5 = biological target: T11, ELF5 (Homo sapiens, UniProt Q9UKW6-2 1-255); details: protein: recombinant; tags: N-terminal GST; dsDNA, one strand shown
# T11 sequence: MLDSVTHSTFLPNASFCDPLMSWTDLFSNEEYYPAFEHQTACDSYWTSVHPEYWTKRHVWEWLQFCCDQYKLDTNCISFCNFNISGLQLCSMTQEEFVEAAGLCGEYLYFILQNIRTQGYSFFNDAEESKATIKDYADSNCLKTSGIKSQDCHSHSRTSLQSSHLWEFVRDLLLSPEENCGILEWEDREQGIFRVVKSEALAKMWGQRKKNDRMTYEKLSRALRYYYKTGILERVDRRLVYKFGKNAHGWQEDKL
# How it was run: as §1
# ETV3 = biological target: T12, ETV3 (Homo sapiens, UniProt P41162-2 1-143); details: protein: recombinant; tags: N-terminal GST; dsDNA, one strand shown
# T12 sequence: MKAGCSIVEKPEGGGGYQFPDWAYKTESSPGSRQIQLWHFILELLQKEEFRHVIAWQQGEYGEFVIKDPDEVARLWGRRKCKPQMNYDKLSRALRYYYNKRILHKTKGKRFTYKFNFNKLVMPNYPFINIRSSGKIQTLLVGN
# How it was run: as §1
# ETV6 = ETV6 (Homo sapiens, UniProt P41212 1-452); details: protein: recombinant; tags: N-terminal GST; dsDNA, one strand shown
# Chain of ETV6 (P41212 whole entry): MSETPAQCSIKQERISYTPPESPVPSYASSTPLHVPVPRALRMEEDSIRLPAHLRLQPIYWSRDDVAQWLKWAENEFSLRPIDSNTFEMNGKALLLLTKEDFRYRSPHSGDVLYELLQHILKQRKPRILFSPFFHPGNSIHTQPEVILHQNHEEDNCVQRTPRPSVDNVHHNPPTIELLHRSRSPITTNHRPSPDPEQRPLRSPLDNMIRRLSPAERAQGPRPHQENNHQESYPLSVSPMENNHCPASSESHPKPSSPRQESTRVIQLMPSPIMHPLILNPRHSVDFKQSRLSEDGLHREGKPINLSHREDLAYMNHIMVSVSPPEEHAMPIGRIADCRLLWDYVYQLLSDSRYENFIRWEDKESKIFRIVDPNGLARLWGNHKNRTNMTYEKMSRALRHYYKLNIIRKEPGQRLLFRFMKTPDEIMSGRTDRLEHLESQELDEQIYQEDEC
# How it was run: as §1
sequence,measurement,setting,value
CTAATG,binding signal,FEV,"1.16 fold enrichment (6-mer frequency, TF over GST control)"
same,binding signal,ETV5,"1.25 fold enrichment (6-mer frequency, TF over GST control)"
same,binding signal,HSF1,"1.31 fold enrichment (6-mer frequency, TF over GST control)"
same,binding signal,SPIC,"1.35 fold enrichment (6-mer frequency, TF over GST control)"
same,binding signal,ELF4,"1.36 fold enrichment (6-mer frequency, TF over GST control)"
same,binding signal,ELK4,"1.34 fold enrichment (6-mer frequency, TF over GST control)"
same,binding signal,ETV2,"1.12 fold enrichment (6-mer frequency, TF over GST control)"
same,binding signal,ELF3,"1.27 fold enrichment (6-mer frequency, TF over GST control)"
same,binding signal,CRX,"1.6 fold enrichment (6-mer frequency, TF over GST control)"
same,binding signal,ETV1,"1.29 fold enrichment (6-mer frequency, TF over GST control)"
same,binding signal,ERF,"1.2 fold enrichment (6-mer frequency, TF over GST control)"
same,binding signal,ETV3L,"1.17 fold enrichment (6-mer frequency, TF over GST control)"
same,binding signal,ETS2,"1.25 fold enrichment (6-mer frequency, TF over GST control)"
same,binding signal,SPDEF,"1.11 fold enrichment (6-mer frequency, TF over GST control)"
same,binding signal,ETV7,"1.3 fold enrichment (6-mer frequency, TF over GST control)"
same,binding signal,ELF5,"1.23 fold enrichment (6-mer frequency, TF over GST control)"
same,binding signal,ETV3,"1.16 fold enrichment (6-mer frequency, TF over GST control)"
same,binding signal,ETV6,"1.3 fold enrichment (6-mer frequency, TF over GST control)"
